According to PubChem BioAssay (Tox21):
A number with no mark means an inactive call. Records with an inconclusive call do not appear. Where a call stands in place of a potency, no number is given. Activity calls are given as the source filed them. Unless noted, the call rests on the fitted dose curve; in most records, active means well fitted curve in the direction sought with a large enough effect in the repeat runs; inconclusive means weak or mixed curves; inactive means no such curve, though single readings can be large; an effect the other way counts as inactive or inconclusive.

Legend:
[1] = target: Androgen receptor (Homo sapiens) (UniProt P10275); assay: qHTS assay to identify small molecule antagonists of the androgen receptor (AR) signaling pathway using the MDA cell line in the presence of 0.5 nM R1881 (AID 1259243); further: nearly all actives have a fitted effect of over 50% in size; further: potency means the concentration at half of the fitted maximal effect
Method in brief: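 We exposed MDA-kb2 cells to compounds under 0.5 nM R1881 stimulation for 16 hr at 37C and quantified MMTV-driven luciferase by luminescence.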

[2] = target: Estrogen receptor (Homo sapiens) (UniProt P03372); assay: qHTS assay to identify small molecule antagonists of the estrogen receptor alpha (ER-alpha) signaling pathway using the BG1 cell line in the presence of 0.1 nM 17-beta-estradiol (AID 1259244); further: nearly all actives have a fitted effect of over 50% in size; further: potency means the concentration at half of the fitted maximal effect
Method in brief: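 VM7Luc4E2; 4xERE-luciferase; 0.1 nM E2 final; 22 h co-incubation, 37C; ONE-Glo luminescence after 30 min at room temperature.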

[3] = qHTS assay to identify small molecule HDAC inhibitors (AID 1259364); further: potency means the concentration at half of the fitted maximal effect;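 further: wild-type HCT-116 cells with endogenous class I/II HDAC activity; nearly all actives have a fitted effect of over 45% in size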
Method in brief: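 Relative class I and II HDAC activity is taken from the luminogenic signal in HCT-116 cells, with compound exposure 2 hr and reagent development 30 min at room temperature.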

[4] = qHTS assay to identify small molecule HDAC inhibitors - cell viability counter screen (AID 1259365); further: nearly all actives have a fitted effect of over 50% in size; further: potency means the concentration at half of the fitted maximal effect
Method in brief: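 After overnight seeding at 1,500 cells per well, wild-type HCT-116 cultures took up compounds in DMSO for 2hr at 37 C. Viable cell content came from luminescence with CellTiter-Glo.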

[5] = qHTS assay to identify small molecule agonists of the sonic hedgehog signaling (Shh) pathway - cell viability counter screen (AID 1259366); further: nearly all actives have a fitted effect of over 50% in size; further: potency means the concentration at half of the fitted maximal effect
Method in brief: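 Same-well cytotoxicity read. Gli1-Luc reporter 3T3 cells; compounds 24hr, 37C/5% CO2; CellTiter-Fluor fluorescence.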

[6] = qHTS assay to identify small molecule antagonists of the sonic hedgehog signaling (Shh) pathway - cell viability counter screen (AID 1259367); further: nearly all actives have a fitted effect of over 55% in size; further: potency means the concentration at half of the fitted maximal effect
Method in brief: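 Using CellTiter-Fluor, viability of Gli1-Luc reporter 3T3 cells is read by fluorescence in the wells used for the Shh luciferase assay. Treatment lasts 23 hr with conditioned medium, then reagent 1 hr at 37C.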

[7] = qHTS assay to identify small molecule agonists of the sonic hedgehog signaling (Shh) pathway (AID 1259368; calls by dose curve;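 further: NIH/3T3-derived 3T3Gli1-Luc cells carrying a stable Gli1-driven firefly luciferase reporter; series mostly up to about 92 µM; nearly all actives have a fitted effect of over 15% in size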)
Method in brief: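 Mouse fibroblast (NIH/3T3) reporter cells with stably integrated Gli1-Luc were treated 24 hr with compound; firefly luciferase luminescence served as the read-out.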

[8] = qHTS assay to identify small molecule antagonists of the sonic hedgehog signaling (Shh) pathway (AID 1259369; calls by dose curve; further: nearly all actives have a fitted effect of over 45% in size; further: potency means the concentration at half of the fitted maximal effect)
Method in brief: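 Conditioned medium drives Shh signalling in 3T3Gli1-Luc cells; compounds in DMSO co-applied, 24hr at 37 C, then luciferase luminescence.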

[9] = target: Estrogen receptor beta (Homo sapiens) (UniProt Q92731); assay: qHTS assay to identify small molecule agonists of the estrogen receptor beta (ER-beta) signaling pathway (AID 1259377; active means well fitted activation curve with a large enough effect in the signal ratio in the repeat runs, not every such curve was filed as active; the % refers to the signal ratio)
Method in brief: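 Read-out: beta-lactamase FRET fluorescence. Cell line: ER-beta-UAS-bla HEK293T in 2% charcoal-stripped FBS. Exposure: 16 hr at 37C. Substrate step: 2 h at room temperature.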

[10] = target: Estrogen receptor beta (Homo sapiens) (UniProt Q92731); assay: qHTS assay to identify small molecule antagonists of the estrogen receptor beta (ER-beta) signaling pathway (AID 1259378; active means well fitted inhibition curve with a large enough effect in the signal ratio in the repeat runs, not every such curve was filed as active; the % refers to the signal ratio; further: potency means the concentration at half of the fitted maximal effect)
Method in brief: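 Antagonist mode: compounds added to beta-lactamase reporter HEK293T ER-beta-UAS cells stimulated with E2 (1nM final), 16 hr at 37C. LiveBLAzer B/G FRET substrate, 2 hours room temperature, fluorescence read-out.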

[11] = qHTS assay to identify small molecule agonists of the androgen receptor (AR) signaling pathway in the presence of an antagonist - cell viability counter screen (AID 1259379); further: nearly all actives have a fitted effect of over 25% in size; further: potency means the concentration at half of the fitted maximal effect
Method in brief: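 A CellTiter-Fluor read-out measured viability of MDA-kb2 reporter cells (MMTV promoter with AR and GR response elements). Treatment: nilutamide 3.0uM final with compounds at 15 concentrations, 16 hr, 37C, 0% CO2.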

[12] = qHTS assay to identify small molecule agonists of the estrogen receptor beta (ER-beta) signaling pathway - cell viability counter screen (AID 1259380); further: nearly all actives have a fitted effect of over 30% in size; further: potency means the concentration at half of the fitted maximal effect
Method in brief: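 Cells used were ER-beta-UAS-bla HEK293T in medium with 2% charcoal-stripped FBS. They were treated for 16 hr at 37C. Viability came from CellTiter-Glo luminescence.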

[13] = target: Androgen receptor (Homo sapiens) (UniProt P10275); assay: qHTS assay to identify small molecule agonists of the androgen receptor (AR) signaling pathway in the presence of an antagonist (AID 1259381; calls by dose curve; further: nearly all actives have a fitted effect of over 15% in size)
Method in brief: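 Using human MDA-kb2 cells with an MMTV promoter–luciferase construct (AR and GR response elements), agonist activity is scored under 3.0uM nilutamide (final) co-treatment; 16hr incubation, 37C, luminescence readout via ONE-Glo.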

[14] = qHTS assay to identify small molecule antagonists of the estrogen receptor beta (ER-beta) signaling pathway - cell viability counter screen (AID 1259382); further: nearly all actives have a fitted effect of over 55% in size; further: potency means the concentration at half of the fitted maximal effect
Method in brief: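 Agonist-stimulated (1nM E2) ER-beta-UAS-bla HEK293T cells are incubated with library compounds for 16 hr at 37C. Cell viability is then assessed in the reporter-assay wells by adding CellTiter-Glo and reading luminescence after 30 min.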

[15] = target: Estrogen receptor (Homo sapiens) (UniProt P03372); assay: qHTS assay to identify small molecule agonists of the estrogen receptor alpha (ER-alpha) signaling pathway in the presence of an antagonist (AID 1259383; calls by dose curve; further: top concentration of the series differs between compounds; nearly all actives have a fitted effect of over 15% in size)
Method in brief: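 Using VM7Luc4E2 cells seeded 24hr before treatment, antagonist ICI-182,780 (10.0nM final) was added, followed by compounds at 15 concentrations. Plates incubated 22hr; ONE-Glo luminescence quantified reporter activity.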

[16] = qHTS assay to identify small molecule agonists or antagonists of the thyroid stimulating hormone receptor (TSHR) signaling pathway - wild type cell line counter screen (AID 1259384; calls by dose curve)
Method in brief: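 Counter screen in untransfected Hek293: compounds (15-point titration, triplicate) plus phosphodiesterase inhibitor Ro20-1724 added after 18 h plating; 30 min RT. Intracellular cAMP via competitive d2/cryptate immunoassay, 1 h incubation.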

[17] = target: Thyrotropin receptor (Homo sapiens) (UniProt P16473); assay: qHTS assay to identify small molecule antagonists of the thyroid stimulating hormone receptor (TSHR) signaling pathway (AID 1259385; calls by dose curve; further: nearly all actives have a fitted effect of over 20% in size)
Method in brief: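 Antagonist mode: compound-treated TSHR-expressing HEK293 cells were stimulated with 1.5 ng/mL TSH (final) in presence of Ro20-1724 for 30 min at RT. HTRF cAMP detection after 1 h; each compound tested at 15 concentrations, triplicate.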

[18] = qHTS assay to identify small molecule agonists of the estrogen receptor alpha (ER-alpha) signaling pathway in the presence of an antagonist - cell viability counter screen (AID 1259386);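 further: cells exposed to compounds for 22 h at 37 °C before the viability read; nearly all actives have a fitted effect of over 30% in size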; further: potency means the concentration at half of the fitted maximal effect
Method in brief: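 ICI-182,780 at 10.0nM final accompanies the compound titration (15 concentrations, 22hr, 37C) on VM7Luc4E2 cells. The CellTiter-Fluor fluorescence readout runs in the same wells as the luciferase assay.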

[19] = target: Progesterone receptor (Homo sapiens) (UniProt P06401); assay: qHTS assay to identify small molecule agonists of the progesterone receptor (PR) signaling pathway (AID 1346784; calls by dose curve; further: nearly all actives have a fitted effect of over 30% in size)
Method in brief: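 Compounds were tested for PR agonism in HEK 293T cells bearing a beta-lactamase gene under UAS control. Treatment lasted 16 hr at 37C; signal came from fluorescence of a FRET substrate.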

[20] = qHTS assay to identify small molecule phospholipidosis (PLD) inducers (AID 1259344; active means well fitted curve in the direction sought with a large enough effect; an effect the other way counts as inactive or inconclusive)
Method in brief: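 Fluorescent phospholipid staining (LipidTOX Red) measured by automated microscopy in fixed HepG2 cells after 24 h treatment; nuclei counterstained with Hoechst 33342; amiodarone as reference inducer.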

Thyrotropin receptor (Homo sapiens), sequence (P16473 whole entry, looked up): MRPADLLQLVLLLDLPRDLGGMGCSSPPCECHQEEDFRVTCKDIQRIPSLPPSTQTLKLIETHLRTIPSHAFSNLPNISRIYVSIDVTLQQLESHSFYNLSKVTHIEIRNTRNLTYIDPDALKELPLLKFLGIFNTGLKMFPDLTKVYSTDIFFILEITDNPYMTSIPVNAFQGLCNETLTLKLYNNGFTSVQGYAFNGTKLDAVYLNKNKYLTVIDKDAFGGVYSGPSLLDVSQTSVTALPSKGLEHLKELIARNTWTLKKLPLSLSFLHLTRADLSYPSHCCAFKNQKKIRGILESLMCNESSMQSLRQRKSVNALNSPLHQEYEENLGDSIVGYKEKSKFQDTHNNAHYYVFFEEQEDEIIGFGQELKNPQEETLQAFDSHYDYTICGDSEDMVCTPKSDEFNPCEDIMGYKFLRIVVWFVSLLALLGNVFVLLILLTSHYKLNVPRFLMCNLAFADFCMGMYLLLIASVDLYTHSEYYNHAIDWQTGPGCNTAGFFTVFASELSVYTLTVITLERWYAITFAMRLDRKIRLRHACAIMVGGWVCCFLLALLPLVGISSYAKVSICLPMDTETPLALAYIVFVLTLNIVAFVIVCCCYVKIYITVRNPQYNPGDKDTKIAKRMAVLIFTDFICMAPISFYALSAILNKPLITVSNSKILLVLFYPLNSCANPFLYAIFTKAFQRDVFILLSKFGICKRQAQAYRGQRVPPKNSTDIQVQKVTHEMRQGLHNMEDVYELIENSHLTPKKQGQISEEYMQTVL
Estrogen receptor (Homo sapiens), sequence (P03372 whole entry, looked up): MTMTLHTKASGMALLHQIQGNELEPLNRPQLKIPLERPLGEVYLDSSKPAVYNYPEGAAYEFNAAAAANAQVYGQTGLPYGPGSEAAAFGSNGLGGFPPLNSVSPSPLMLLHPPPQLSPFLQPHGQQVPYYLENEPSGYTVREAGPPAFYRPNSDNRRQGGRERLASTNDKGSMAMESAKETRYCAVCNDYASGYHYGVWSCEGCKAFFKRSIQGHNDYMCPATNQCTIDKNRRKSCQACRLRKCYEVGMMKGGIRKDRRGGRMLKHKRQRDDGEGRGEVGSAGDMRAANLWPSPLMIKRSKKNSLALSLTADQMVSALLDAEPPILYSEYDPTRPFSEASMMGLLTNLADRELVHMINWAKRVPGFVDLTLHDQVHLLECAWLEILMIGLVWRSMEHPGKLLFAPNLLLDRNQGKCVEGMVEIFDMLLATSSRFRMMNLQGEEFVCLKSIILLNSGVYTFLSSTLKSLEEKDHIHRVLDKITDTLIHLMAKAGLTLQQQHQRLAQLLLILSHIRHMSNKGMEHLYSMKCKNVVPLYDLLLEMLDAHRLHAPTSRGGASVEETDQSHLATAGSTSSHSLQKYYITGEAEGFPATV
Estrogen receptor beta (Homo sapiens), sequence (Q92731 whole entry, looked up): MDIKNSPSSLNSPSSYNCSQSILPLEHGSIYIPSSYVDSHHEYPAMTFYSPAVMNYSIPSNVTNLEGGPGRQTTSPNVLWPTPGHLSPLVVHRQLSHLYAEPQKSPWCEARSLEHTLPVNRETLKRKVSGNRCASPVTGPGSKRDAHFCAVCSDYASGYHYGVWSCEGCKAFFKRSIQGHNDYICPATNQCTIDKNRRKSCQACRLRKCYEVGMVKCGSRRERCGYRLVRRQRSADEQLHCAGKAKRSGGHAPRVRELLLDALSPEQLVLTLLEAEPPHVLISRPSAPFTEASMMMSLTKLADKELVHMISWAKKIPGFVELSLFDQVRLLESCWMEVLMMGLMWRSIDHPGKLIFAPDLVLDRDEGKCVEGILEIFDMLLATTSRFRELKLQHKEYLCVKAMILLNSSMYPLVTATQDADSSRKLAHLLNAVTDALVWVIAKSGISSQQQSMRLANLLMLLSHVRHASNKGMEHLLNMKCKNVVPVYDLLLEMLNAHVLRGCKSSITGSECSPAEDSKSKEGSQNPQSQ
Progesterone receptor (Homo sapiens), sequence (P06401 whole entry, looked up): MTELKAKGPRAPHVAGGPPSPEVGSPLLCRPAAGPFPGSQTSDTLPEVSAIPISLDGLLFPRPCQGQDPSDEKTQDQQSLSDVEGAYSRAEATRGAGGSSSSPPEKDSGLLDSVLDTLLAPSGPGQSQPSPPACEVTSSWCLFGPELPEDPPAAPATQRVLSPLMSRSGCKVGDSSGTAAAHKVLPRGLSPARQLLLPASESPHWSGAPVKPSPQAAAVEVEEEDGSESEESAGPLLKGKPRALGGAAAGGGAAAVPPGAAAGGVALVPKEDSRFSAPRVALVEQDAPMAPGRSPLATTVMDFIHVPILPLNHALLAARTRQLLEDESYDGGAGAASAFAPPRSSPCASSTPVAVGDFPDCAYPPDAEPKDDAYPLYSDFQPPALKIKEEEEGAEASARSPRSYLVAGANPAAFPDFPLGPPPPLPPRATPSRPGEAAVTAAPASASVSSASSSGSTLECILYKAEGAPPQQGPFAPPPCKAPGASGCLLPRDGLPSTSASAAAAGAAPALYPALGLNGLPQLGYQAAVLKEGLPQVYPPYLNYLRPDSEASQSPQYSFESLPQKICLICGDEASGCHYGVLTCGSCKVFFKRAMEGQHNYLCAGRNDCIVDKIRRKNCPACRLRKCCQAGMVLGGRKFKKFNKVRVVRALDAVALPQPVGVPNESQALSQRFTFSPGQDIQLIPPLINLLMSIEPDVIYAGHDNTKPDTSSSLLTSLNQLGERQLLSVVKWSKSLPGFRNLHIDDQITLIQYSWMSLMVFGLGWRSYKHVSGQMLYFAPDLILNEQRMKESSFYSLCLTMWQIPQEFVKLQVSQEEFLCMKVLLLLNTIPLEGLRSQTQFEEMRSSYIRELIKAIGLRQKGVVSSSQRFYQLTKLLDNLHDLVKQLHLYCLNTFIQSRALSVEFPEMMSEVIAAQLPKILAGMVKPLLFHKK
Androgen receptor (Homo sapiens), sequence (P10275 whole entry, looked up): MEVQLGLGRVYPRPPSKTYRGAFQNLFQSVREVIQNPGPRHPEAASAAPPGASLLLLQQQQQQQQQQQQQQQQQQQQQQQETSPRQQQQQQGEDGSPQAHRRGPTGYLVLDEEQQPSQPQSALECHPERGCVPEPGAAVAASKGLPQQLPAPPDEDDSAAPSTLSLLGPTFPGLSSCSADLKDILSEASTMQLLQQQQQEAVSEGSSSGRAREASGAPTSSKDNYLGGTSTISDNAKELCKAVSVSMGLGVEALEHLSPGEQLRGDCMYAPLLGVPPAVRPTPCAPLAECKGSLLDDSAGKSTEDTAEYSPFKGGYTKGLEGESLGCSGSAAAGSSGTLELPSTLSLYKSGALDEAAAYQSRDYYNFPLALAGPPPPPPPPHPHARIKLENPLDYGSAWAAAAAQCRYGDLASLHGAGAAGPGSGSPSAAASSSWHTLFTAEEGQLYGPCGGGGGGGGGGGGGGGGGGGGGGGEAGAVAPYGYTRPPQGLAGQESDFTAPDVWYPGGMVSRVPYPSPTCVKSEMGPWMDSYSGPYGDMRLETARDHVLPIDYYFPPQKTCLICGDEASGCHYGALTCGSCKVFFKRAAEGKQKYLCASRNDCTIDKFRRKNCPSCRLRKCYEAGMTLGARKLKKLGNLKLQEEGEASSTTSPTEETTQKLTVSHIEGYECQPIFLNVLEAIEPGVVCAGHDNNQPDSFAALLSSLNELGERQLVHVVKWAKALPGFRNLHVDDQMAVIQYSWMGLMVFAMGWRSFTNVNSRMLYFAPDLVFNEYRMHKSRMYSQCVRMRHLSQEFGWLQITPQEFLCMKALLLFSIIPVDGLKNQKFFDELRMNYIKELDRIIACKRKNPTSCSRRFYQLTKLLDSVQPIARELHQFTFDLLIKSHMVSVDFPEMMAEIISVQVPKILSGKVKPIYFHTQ

For `CCOB(OCC)OCC`, the Potency [1] was “inactive”, the Potency [2] was “inactive” and the Potency [3] was “inactive”. For the same compound, the Potency [4] was “inactive”, the Potency [5] was “inactive” and the Potency [6] was “inactive”. For the same compound, the Potency [7] was “inactive”, the Potency [8] was “inactive” and the Potency [9] was “inactive”. For the same compound, the Potency [10] was “inactive”, the Potency [11] was “inactive” and the Potency [12] was “inactive”. The Potency [13] was “inactive”, the Potency [14] was “inactive” and the Potency [15] was “inactive”. The outcome [16] was “inactive”, the Potency [17] was “inactive” and the Potency [18] was “inactive”. For the same compound, the outcome [19] was “inactive”.
For `CC(C)(C)c1cc(CCC(=O)NCCCCCCNC(=O)CCc2cc(C(C)(C)C)c(O)c(C(C)(C)C)c2)cc(C(C)(C)C)c1O`, the Potency [1] was “inactive”, the Potency [2] was “inactive” and the Potency [3] was “inactive”. The Potency [4] was “inactive”, the Potency [5] was “inactive” and the Potency [6] was “inactive”. For the same compound, the Potency [7] was “inactive”, the Potency [8] was “inactive” and the Potency [9] was “inactive”. The Potency [10] was “inactive”, the Potency [11] was “inactive” and the Potency [12] was “inactive”. The Potency [13] was “inactive”, the Potency [14] was “inactive” and the Potency [15] was “inactive”. For the same compound, the outcome [16] was “inactive”, the Potency [17] was “inactive” and the Potency [18] was “inactive”. For the same compound, the outcome [19] was “inactive”.
With `Cc1cn[nH]c1` the Potency [1] was “inactive”, the Potency [2] was “inactive” and the Potency [20] was “inactive”. The Potency [3] was “inactive”, the Potency [5] was “inactive” and the Potency [6] was “inactive”. For the same compound, the Potency [7] was “inactive”, the Potency [8] was “inactive” and the Potency [9] was “inactive”. The Potency [10] was “inactive”, the Potency [11] was “inactive” and the Potency [13] was “inactive”. The Potency [14] was “inactive”, the Potency [15] was “inactive” and the outcome [16] was “inactive”. For the same compound, the Potency [17] was “inactive”, the Potency [18] was “inactive” and the outcome [19] was “inactive”.
With `C#CC(O)CCC` (configuration not stated) the Potency [1] was “inactive”, the Potency [2] was “inactive” and the Potency [3] was “inactive”. The Potency [4] was “inactive”, the Potency [5] was “inactive” and the Potency [6] was “inactive”. For the same compound, the Potency [7] was “inactive”, the Potency [8] was “inactive” and the Potency [9] was “inactive”. The Potency [10] was “inactive”, the Potency [11] was “inactive” and the Potency [12] was “inactive”. The Potency [14] was “inactive”, the Potency [15] was “inactive” and the outcome [16] was “inactive”. The Potency [17] was “inactive”, the Potency [18] was “inactive” and the outcome [19] was “inactive”.
With `COc1ccc(-n2nc(CCC(=O)N(C)O)cc2-c2ccc(Cl)cc2)cc1` the Potency [1] was “inactive”, the Potency [2] was 26.6 µM (active) and the Potency [3] was “inactive”. For the same compound, the Potency [4] was “inactive”, the Potency [5] was “inactive” and the Potency [6] was “inactive”. For the same compound, the Potency [7] was “inactive”, the Potency [8] was 8.41 µM (active) and the Potency [9] was “inactive”. For the same compound, the Potency [10] was 7.5 µM (active), the Potency [11] was “inactive” and the Potency [12] was 7.5 µM (active). The Potency [13] was “inactive”, the Potency [15] was “inactive” and the outcome [16] was “inactive”. For the same compound, the Potency [17] was “inactive” and the Potency [18] was “inactive”.
In the case of `C=CC(=O)OCCN(CC)CC`, the Potency [1] is reported as “inactive”, the Potency [2] is reported as “inactive” and the Potency [3] is reported as “inactive”. For the same compound, the Potency [4] was “inactive”, the Potency [5] was “inactive” and the Potency [6] was “inactive”. For the same compound, the Potency [7] was “inactive”, the Potency [8] was “inactive” and the Potency [9] was “inactive”. The Potency [10] was “inactive”, the Potency [11] was “inactive” and the Potency [12] was “inactive”. For the same compound, the Potency [14] was “inactive”, the Potency [15] was “inactive” and the Potency [17] was “inactive”. The Potency [18] was “inactive”.
In the case of `CCN=C1C=CC(=C(c2ccc(N(CC)CC)cc2)c2ccc(N(CC)CC)cc2)c2ccccc21`, the Potency [1] is reported as 0.608 µM (active), the Potency [2] is reported as 0.682 µM (active) and the Potency [3] is reported as 27.1 µM (active). The Potency [4] was 34.2 µM (active), the Potency [5] was 21.6 µM (active) and the Potency [6] was 24.2 µM (active). The Potency [7] was “inactive”, the Potency [8] was 0.0963 µM (active) and the Potency [9] was “inactive”. The Potency [11] was 2.16 µM (active), the Potency [12] was 27.1 µM (active) and the Potency [13] was “inactive”. For the same compound, the Potency [14] was 21.6 µM (active), the Potency [15] was “inactive” and the Potency [18] was 9.63 µM (active).
With `CC(=O)C=O` the Potency [1] was “inactive”, the Potency [2] was “inactive” and the Potency [3] was “inactive”. The Potency [4] was “inactive”, the Potency [5] was “inactive” and the Potency [6] was “inactive”. The Potency [7] was “inactive”, the Potency [8] was “inactive” and the Potency [10] was “inactive”. For the same compound, the Potency [11] was “inactive”, the Potency [12] was “inactive” and the Potency [13] was “inactive”. The Potency [14] was “inactive”, the Potency [15] was “inactive” and the Potency [18] was “inactive”.
